Calls of active or inactive are those of the source.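 How the source made its calls: active means cell killing with a fitted half-maximal concentration no more than twice the top valid dose used; inconclusive means flat curve with a moderate signal drop, or poor fit; inactive means the rest.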

This assay is described as follows: loss of HepG2 viability via ATP – cell-based, plate reader, dry powder, set 7, cytotoxicity control, dose response (AID 743313). The settings on record: ATP luminescence (CellTiter-Glo), 72 h; series mostly up to 26 µM. Background: ATP-based viability assays read luminescence as a measure of living cells.
With `COc1cccc(OCCn2c(=S)[nH]c3ccccc32)c1`, the result was inactive. For the compound `Cc1ccc(C(C)C)c(OCCn2c(CO)nc3ccccc32)c1`, the result was inactive. Turning to `COc1ccc(OCCn2c(=S)[nH]c3ccccc32)cc1`, the call was inactive. On to `Fc1ccccc1OCCn1c(=S)[nH]c2ccccc21`, for which the compound was classed as inactive. As for `S=c1[nH]c2ccccc2n1CCOc1ccccc1`, the outcome was inactive. As for `Cc1ccc(C(C)C)c(OCCn2c(=S)[nH]c3c(C)cccc32)c1`, the result was inactive.

In the case of `COc1ccccc1OCCn1c(=S)[nH]c2ccccc21`, the compound was called inactive.
